Active and inactive are the calls of the source. The calls were made as follows: active = hit-call score of the fitted dose curve at least 0.9, where 1 is the maximum; inactive = score below 0.9.

A short description of this assay: ATG_BRE_CIS: Attagene CIS-FACTORIAL HepG2 Assay for human Bone Morphogenetic Protein (BMP) Response Element (BRE) (AID 2282933). As to conditions: HepG2 BMP response element reporter, Attagene transcription factor profiling; actives raise or lower the signal. The procedure, abridged: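 A HepG2 multiplex reporter system measured inducible reporter mRNA 24 h post-dosing. Detection: RT-PCR, 6-FAM primer extension, HpaI digestion, capillary electrophoresis. Activity fitted bidirectionally relative to DMSO.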
For the molecule `NC(=O)C(F)(F)C(F)(F)C(F)(F)C(F)(F)F`, the molecule was classed as inactive.
In the case of `FC(F)(F)C(F)(F)C(F)(F)C(F)(F)C(F)(F)CCI`, the outcome was inactive.
For `CCN(CC)c1ccc2c(C)cc(=O)oc2c1`, the AC50 is 143 µM (active).
For `CCCCCCCCCCCCCCCC[N+](C)(C)Cc1ccccc1`, the outcome was inactive.
Still for that read-out and setting: to `Nc1ccc([N+](=O)[O-])cc1O` belongs “inactive”; to `FC(F)(F)C(F)(F)C(F)(F)C(F)(F)C(F)(F)C(F)(F)C(F)(F)C(F)(F)CCS`, “inactive”.
`OC[C@@H](O)[C@@H](O)[C@H](O)[C@@H](O)CO`: the call was inactive.
Same read-out and setting: to `C(=C(c1ccccc1)c1ccccc1)c1ccccc1` belongs “inactive”; to `C=CC/C=C/C/C=C/C/C=C/C`, “inactive”; to `OCCCC(F)(F)C(F)(F)C(F)(F)C(F)(F)C(F)(F)C(F)(F)C(F)(F)F`, “inactive”.
Turning to `c1ccc(-c2ccccc2-c2ccccc2)cc1`, the molecule was called inactive.

The values above are taken from PubChem BioAssay (EPA / NIEHS).
